The values below come from PubChem BioAssay (Tox21).

Several values for one entry are separate records, joined by “and”; a condition that tells them apart may be missing. Equal values may be shown once. Records with an inconclusive call do not appear. Some compounds were tested as several samples or in several runs, with calls that do not always agree. Activity calls are given as the source filed them. Unless noted, the call rests on the fitted dose curve; in most records, active means well fitted curve in the direction sought with a large enough effect in the repeat runs; inconclusive means weak or mixed curves; inactive means no such curve, though single readings can be large; an effect the other way counts as inactive or inconclusive.

The target in assay [1] is Progesterone receptor (Homo sapiens) (UniProt P06401). Briefly: qHTS assay to identify small molecule agonists of the progesterone receptor (PR) signaling pathway (AID 1346784; calls by dose curve; further: nearly all actives have a fitted effect of over 30% in size). A digest of the protocol: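 Agonist qHTS: compounds pinned onto 3,000 PR-UAS-bla HEK 293T cells per well in charcoal-stripped serum medium, 16hr at 37C, then beta-lactamase activity measured by LiveBLAzer FRET fluorescence after 2 hours at room temperature.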

For assay [2] the target is unchanged. Nature of the assay: qHTS assay to identify small molecule antagonists of the progesterone receptor (PR) signaling pathway (AID 1346795; active means well fitted inhibition curve with a large enough effect in the signal ratio in the repeat runs, not every such curve was filed as active; the % refers to the signal ratio; further: potency means the concentration at half of the fitted maximal effect). A digest of the protocol: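 Antagonist mode with agonist R5020 at 1 nM final and 16 hr incubation at 37C. Reporter was beta-lactamase driven by UAS in HEK293T (PR-UAS-bla), 2% charcoal-stripped serum; signal from LiveBLAzer FRET substrate, 2 hr at room temperature.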
A general note: Quantitative high-throughput screening tests each substance at several concentrations.

The nature of assay [3]: qHTS assay to identify small molecule agonists of the progesterone receptor (PR) signaling pathway - cell viability counter screen (AID 1346799; calls by dose curve; further: nearly all actives have a fitted effect of over 45% in size; further: potency means the concentration at half of the fitted maximal effect). The procedure, abridged:
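Cytotoxicity measured by CellTiter-Glo luminescence (30 min, RT) in the same wells as the PR beta-lactamase agonist read. Those HEK293T cells had 16 h compound treatment at 37 C in 2% charcoal-stripped FBS medium.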

Assay [4] in a line: qHTS assay to identify small molecule antagonists of the TGF-beta/Smad signaling pathway - cell viability counter screen (AID 1346824). Further: nearly all actives have a fitted effect of over 50% in size. The procedure, abridged: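 SBE-bla HEK 293T cells, incubated overnight, then compound plus 0.25 ng/mL TGF-beta1 (stock added) for 5 hr at 37 C. Viability was read in the same wells by CellTiter-Glo luminescence after 30 min at room temperature.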

A short description of assay [5]: qHTS assay to identify small molecule agonists of the TGF-beta/Smad signaling pathway - cell viability counter screen (AID 1346829). Further: top concentration of the series differs between compounds; nearly all actives have a fitted effect of over 45% in size. The procedure, abridged: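 After overnight seating at 37 C and 5% CO2, reporter cells got compounds for 5 hr and FRET substrate for 2 hr; cell viability then came from CellTiter-Glo luminescence.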
Assay [6] can be described thus: qHTS assay to identify small molecule agonists of the TGF-beta/Smad signaling pathway (AID 1346859; active means well fitted activation curve with a large enough effect in the signal ratio in the repeat runs, not every such curve was filed as active; the % refers to the signal ratio; further: series mostly up to about 77 µM). The procedure, abridged: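 Fluorescence (ex 405 nm; em 460 and 530 nm) was read 2 h after LiveBLAzer FRET substrate at RT. The preceding compound treatment of overnight-plated SBE-bla HEK293T cells lasted 5 h at 37 C.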
Assay [7] deals with Thyrotropin-releasing hormone receptor (Homo sapiens) (UniProt P34981). Briefly: qHTS assay to identify small molecule antagonists of the thyrotropin-releasing hormone receptor (TRHR) signaling pathway (AID 1346877; active means well fitted inhibition curve with a large enough effect in the repeat runs, not every such curve was filed as active; further: series mostly up to about 51 µM). The procedure, abridged: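 Screening used HEK293 cells engineered with TRHR, with a brief 5 min room-temperature compound exposure preceding addition of TRH to 1 nM. The read-out was kinetic calcium-dye fluorescence, concentration-response from 15 doses in triplicate.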

The target is the same in assay [8]. Nature of the assay: qHTS assay to identify small molecule agonists of the thyrotropin-releasing hormone receptor (TRHR) signaling pathway (AID 1346891; calls by dose curve; further: series mostly up to about 58 µM). The procedure, abridged:
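Agonist-mode intracellular calcium readout: kinetic fluorescence over 3 min at 1 s intervals after compound addition to TRHR-HEK293 cells (18 h seeded, 2 h dye-loaded at 37 C). Fifteen concentrations, triplicates.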

A short description of assay [9]: Human pregnane X receptor (PXR) small molecule agonists, qHTS cell viability counter screen (AID 1346977). Further: nearly all actives have a fitted effect of over 50% in size. Further: potency means the concentration at half of the fitted maximal effect. A digest of the protocol: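 Same-well viability read: CellTiter-Fluor added after 23 hr compound exposure, fluorescence measured 1 hr later. Cells were PXR-Luc HepG2 seeded at 2,000/well in 5% charcoal-stripped FBS medium, rested 5 hr before dosing at 37 C.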

Assay [10] in a line: Caspase-3/7 induction in HepG2 cells by small molecules, qHTS assay (AID 1346978). Further: nearly all actives have a fitted effect of over 15% in size. The procedure, abridged:
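Wild-type HepG2 cells, 2,000/well, settled 5 hr at 37 C and 5% CO2, then compound-treated for 17 hr; caspase-3/7 activity read by luminescent Caspase-Glo 3/7 after 30 min at room temperature.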

Assay [11] can be described thus: Caspase-3/7 induction in CHO-K1 cells by small molecules, qHTS cell viability counter screen (AID 1346979). Further: nearly all actives have a fitted effect of over 35% in size. Further: potency means the concentration at half of the fitted maximal effect. A digest of the protocol:
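Cytotoxicity counter screen: CellTiter-Fluor added to compound-treated wild-type CHO-K1 cells at 16 h (37C, 5% CO2), fluorescence measured 1 h later; same wells as caspase-3/7 measurement.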

Assay [12] can be described thus: Caspase-3/7 induction in CHO-K1 cells by small molecules, qHTS assay (AID 1346980). Further: nearly all actives have a fitted effect of over 15% in size. A digest of the protocol: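 Wild-type CHO-K1 cells exposed to compounds for 17hr at 37 C, 5% CO2. Caspase-3/7 activity then measured by Caspase-Glo 3/7 luminescence after 30min at room temperature.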
For assay [13], the target named is Nuclear receptor subfamily 1 group I member 2 (Homo sapiens) (UniProt O75469). Briefly: Human pregnane X receptor (PXR) small molecule agonists, qHTS assay (AID 1346982). Further: nearly all actives have a fitted effect of over 35% in size. Further: potency means the concentration at half of the fitted maximal effect. A digest of the protocol:
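We seeded PXR-Luc HepG2 cells in assay medium containing 5% charcoal-stripped FBS, added compounds 5 hr later, incubated 24 hr, and read luminescence with ONE-Glo reagent.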

Assay [14] in a line: qHTS assay to identify small molecule antagonists of the progesterone receptor (PR) signaling pathway - cell viability counter screen (AID 1346798). Further: series mostly up to about 92 µM; nearly all actives have a fitted effect of over 50% in size. The procedure, abridged: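 Cytotoxicity read as CellTiter-Glo luminescence (30 min, room temperature) in the same wells as the beta-lactamase readout. HEK293T PR-UAS-bla cells in charcoal-stripped 2% FBS received compound and R5020, then 16 h at 37C, 5% CO2.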

A short description of assay [15]: Caspase-3/7 induction in HepG2 cells by small molecules, qHTS cell viability counter screen (AID 1346981). Further: nearly all actives have a fitted effect of over 30% in size. Further: potency means the concentration at half of the fitted maximal effect. A digest of the protocol: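 Multiplexed with the caspase-3/7 assay: HepG2 cells, 16 hr compound treatment, CellTiter-Fluor viability detection by fluorescence.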
Assay [16] addresses Cytochrome P450 2D6 (Homo sapiens) (UniProt P10635). Nature of the assay: Cytochrome P450 Family 2 Subfamily D Member 6 (CYP2D6) small molecule antagonists: luciferase reporter qHTS assay (AID 1671196). Further: nearly all actives have a fitted effect of over 50% in size. Further: potency means the concentration at half of the fitted maximal effect. The procedure, abridged: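 Luminescence (RLU), read 20 min after detection reagent, indicated CYP2D6 conversion of proluciferin to luciferin during a 1 h NADPH-dependent reaction at room temperature.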
A general note: Reporter assays use an easily measured gene product as a stand-in for the process of interest.

Assay [17] addresses Cytochrome P450 2C19 (Homo sapiens) (UniProt P33261). Briefly: Cytochrome P450 Family 2 Subfamily C Member 19 (CYP2C19) small molecule antagonists: luciferase reporter qHTS assay (AID 1671197). Further: nearly all actives have a fitted effect of over 65% in size. Further: potency means the concentration at half of the fitted maximal effect. A digest of the protocol:
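Inhibition of CYP2C19 was scored from loss of luminescence in a P450-Glo proluciferin substrate assay, NADPH-started and run 1 h at 37C, with ketoconazole as positive control.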

Cytochrome P450 2C19 (Homo sapiens), sequence (P33261 whole entry, looked up): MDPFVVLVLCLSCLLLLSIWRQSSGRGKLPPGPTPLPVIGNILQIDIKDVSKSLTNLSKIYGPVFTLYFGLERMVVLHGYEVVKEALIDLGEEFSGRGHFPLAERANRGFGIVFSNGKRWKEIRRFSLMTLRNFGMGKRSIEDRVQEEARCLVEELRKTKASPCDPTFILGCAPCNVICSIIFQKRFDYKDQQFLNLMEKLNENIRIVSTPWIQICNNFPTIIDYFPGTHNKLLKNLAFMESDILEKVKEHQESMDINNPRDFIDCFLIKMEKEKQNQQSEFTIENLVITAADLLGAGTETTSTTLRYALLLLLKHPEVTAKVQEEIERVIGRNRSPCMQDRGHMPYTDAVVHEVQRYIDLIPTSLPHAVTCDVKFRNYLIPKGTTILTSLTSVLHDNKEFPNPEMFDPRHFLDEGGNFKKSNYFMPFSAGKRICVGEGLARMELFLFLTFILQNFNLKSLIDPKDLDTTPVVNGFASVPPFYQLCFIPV
Cytochrome P450 2D6 (Homo sapiens), sequence (P10635 whole entry, looked up): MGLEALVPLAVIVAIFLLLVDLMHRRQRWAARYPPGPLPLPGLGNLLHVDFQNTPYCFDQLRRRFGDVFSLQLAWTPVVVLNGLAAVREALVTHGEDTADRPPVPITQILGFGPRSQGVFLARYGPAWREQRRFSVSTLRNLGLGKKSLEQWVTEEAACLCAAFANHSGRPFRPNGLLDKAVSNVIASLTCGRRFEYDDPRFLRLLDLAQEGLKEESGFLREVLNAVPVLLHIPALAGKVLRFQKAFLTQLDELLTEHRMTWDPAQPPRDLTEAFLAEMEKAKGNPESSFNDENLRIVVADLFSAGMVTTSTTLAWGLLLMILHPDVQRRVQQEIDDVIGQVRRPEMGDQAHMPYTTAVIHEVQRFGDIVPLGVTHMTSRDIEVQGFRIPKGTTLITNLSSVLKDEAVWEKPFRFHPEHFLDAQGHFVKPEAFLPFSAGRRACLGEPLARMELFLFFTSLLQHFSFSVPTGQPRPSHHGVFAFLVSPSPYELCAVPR
Nuclear receptor subfamily 1 group I member 2 (Homo sapiens), sequence (O75469 whole entry, looked up): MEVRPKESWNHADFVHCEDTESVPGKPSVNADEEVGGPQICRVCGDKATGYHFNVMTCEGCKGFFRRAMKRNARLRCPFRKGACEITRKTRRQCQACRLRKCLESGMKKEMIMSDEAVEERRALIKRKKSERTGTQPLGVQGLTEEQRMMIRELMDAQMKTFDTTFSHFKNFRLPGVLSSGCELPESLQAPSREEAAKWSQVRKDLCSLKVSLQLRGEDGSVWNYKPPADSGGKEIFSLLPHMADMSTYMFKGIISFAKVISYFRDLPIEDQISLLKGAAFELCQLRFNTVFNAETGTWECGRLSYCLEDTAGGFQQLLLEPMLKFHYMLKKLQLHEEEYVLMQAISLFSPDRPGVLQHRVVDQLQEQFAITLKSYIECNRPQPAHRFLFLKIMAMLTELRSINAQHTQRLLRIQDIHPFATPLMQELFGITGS
Thyrotropin-releasing hormone receptor (Homo sapiens), sequence (P34981 whole entry, looked up): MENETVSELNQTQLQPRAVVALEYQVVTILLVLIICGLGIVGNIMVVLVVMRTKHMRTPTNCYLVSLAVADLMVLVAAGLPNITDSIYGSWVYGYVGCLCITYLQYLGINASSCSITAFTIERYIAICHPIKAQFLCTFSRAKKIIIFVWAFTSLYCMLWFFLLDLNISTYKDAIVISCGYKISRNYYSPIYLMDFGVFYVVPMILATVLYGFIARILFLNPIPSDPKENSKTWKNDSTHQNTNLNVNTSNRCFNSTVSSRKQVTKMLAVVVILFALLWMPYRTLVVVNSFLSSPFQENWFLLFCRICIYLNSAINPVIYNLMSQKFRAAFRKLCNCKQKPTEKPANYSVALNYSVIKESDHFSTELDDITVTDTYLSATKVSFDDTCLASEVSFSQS
Progesterone receptor (Homo sapiens), sequence (P06401 whole entry, looked up): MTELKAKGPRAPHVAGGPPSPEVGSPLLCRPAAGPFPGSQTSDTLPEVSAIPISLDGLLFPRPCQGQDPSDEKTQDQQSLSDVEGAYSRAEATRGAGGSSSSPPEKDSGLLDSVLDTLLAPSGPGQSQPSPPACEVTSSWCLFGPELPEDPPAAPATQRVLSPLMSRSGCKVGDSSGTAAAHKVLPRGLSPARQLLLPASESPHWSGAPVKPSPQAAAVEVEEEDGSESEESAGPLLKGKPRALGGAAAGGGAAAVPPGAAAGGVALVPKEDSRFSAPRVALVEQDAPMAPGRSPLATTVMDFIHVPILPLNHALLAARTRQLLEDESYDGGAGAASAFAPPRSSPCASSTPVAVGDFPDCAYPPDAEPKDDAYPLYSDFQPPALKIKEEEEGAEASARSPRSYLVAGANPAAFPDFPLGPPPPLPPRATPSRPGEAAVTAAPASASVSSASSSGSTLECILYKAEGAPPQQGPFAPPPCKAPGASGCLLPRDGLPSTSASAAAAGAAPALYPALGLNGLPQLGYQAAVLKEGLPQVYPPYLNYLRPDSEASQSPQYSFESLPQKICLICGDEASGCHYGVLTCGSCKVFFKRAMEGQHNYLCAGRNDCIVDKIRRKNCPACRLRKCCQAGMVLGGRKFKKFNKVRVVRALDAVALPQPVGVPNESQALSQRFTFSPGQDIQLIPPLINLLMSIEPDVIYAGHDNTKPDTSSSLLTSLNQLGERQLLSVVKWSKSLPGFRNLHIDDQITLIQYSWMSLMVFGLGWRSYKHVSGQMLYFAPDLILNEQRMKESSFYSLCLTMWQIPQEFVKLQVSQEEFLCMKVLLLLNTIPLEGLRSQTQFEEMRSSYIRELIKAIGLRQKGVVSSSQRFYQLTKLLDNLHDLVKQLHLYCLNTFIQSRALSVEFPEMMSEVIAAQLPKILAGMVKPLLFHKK

As to `CC(CN1c2ccccc2Sc2ccccc21)N(C)C` (configuration not stated), the Potency entry in assay [1], in [4], in assay [5], in [6], in assay [7] and in assay [10] was “inactive” throughout. Further, the Potency entry in [12] was “inactive”. For the same compound, the Potency in assay [2] was 61.8 µM (active) and 30.6 µM (active); in assay [3], 69.3 µM (active) and 30.6 µM (active) and inactive; in assay [9] it was 44.7 µM (active) and 48.6 µM (active); in assay [11] it was 61.1 µM (active); in [13], 19.3 µM (active) and inactive. In addition, the result in [8] was inactive.

For the compound `COc1ccc(N)c(OC)c1`, the Potency entry in [1], in [2], in assay [14], in [3], in assay [4] and in assay [5] was “inactive” each time. For the same compound, the Potency entry in [6], in assay [9], in assay [10], in assay [11], in assay [12] and in assay [15] was “inactive” throughout. Moreover, the Potency entry in assay [13] was “inactive”. Also, the Potency in [16] is 1.53 µM (active) and 17.8 µM (active); in [17], 15.3 µM (active) and 35.6 µM (active).

As for `OC1CCCCC1`, the Potency entry in assay [1], in [2], in assay [14], in assay [3], in assay [4] and in assay [5] was “inactive” each time. Besides, the Potency result in [6], in [9], in assay [10], in assay [11], in [12] and in assay [15] was “inactive” throughout. Also, the Potency result in assay [13], in assay [16] and in [17] was “inactive” each time.

On to `C=C1C[C@]23C[C@@]1(O)CC[C@H]2[C@@]12C=C[C@H](O)[C@@](C)(C(=O)O1)[C@H]2[C@@H]3C(=O)O`, for which the Potency entry in [1], in assay [2], in [14], in assay [3], in assay [4] and in assay [5] was “inactive” throughout. Also, the Potency entry in assay [6], in assay [10], in assay [11], in [12] and in assay [15] was “inactive” each time.

As to `COc1ccc2cc3[n+](cc2c1OC)CCc1cc2c(cc1-3)OCO2`, the Potency entry in assay [1], in assay [2], in assay [14], in assay [4], in assay [5] and in [6] was “inactive” each time. Besides, the Potency entry in [7], in assay [9], in assay [10], in [12] and in [13] was “inactive” throughout. Further, the result in assay [8] was inactive. Moreover, the Potency in assay [15] is 54.9 µM (active); in assay [16], 180 nM (active) and 2.19 µM (active).

For the compound `Nc1cccc(N)n1`, the Potency entry in [1], in [2], in assay [14], in [3], in assay [4] and in [5] was “inactive” in each case. Also, the Potency entry in assay [6], in assay [9], in assay [10], in assay [11], in assay [12] and in assay [15] was “inactive” each time. Moreover, the Potency result in assay [13] is “inactive”. In [17], the Potency is 39.9 µM (active).
